Results published in PubChem BioAssay AID1159580 (chemical genetic matrix, 2015).
In all, about 5,500 compounds went through this assay and about 2,000 (36%) were called active. Another 18% or so got no clear call; they are omitted. Rule as the data show it: active = normalized growth mostly below about 0.91 (no sharp cut-off); inconclusive = no clear call, values can overlap the other calls; inactive = mostly above about 0.92. This is one part of the list.

Assay: chemical genetic growth profiling, strain panel (AID 1159580);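 also: tested at 20 µM; growth read once vehicle control cultures reached saturation at 30 °C; 1 = growth at the plate median or of vehicle wells; lower values mean less growth of the strain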
Conditions: S. cerevisiae deletion strains, growth OD

Measured: normalized growth

Cc1cn[nH]c1
inactive: locus YJL164C, strain tpk1, hits give low values 1.03 | locus YJL166W, strain qcr8, hits give low values 1.03 | locus YJR066W, strain TOR1, hits give low values 0.924 | locus YJR075W, strain HOC1, hits give low values 1.02 | locus YKL160W, strain elf1, hits give low values 1.01 | locus YKR026C, strain gcn3, hits give low values 1.01 | locus YKR091W, strain srl3, hits give low values 1.02 | locus YLL001W, strain dnm1, hits give low values 1.02 | locus YLL026W, hits give low values 1.02 | locus YLL041C, strain sdh2, hits give low values 1.02 | locus YLR027C, strain aat2, hits give low values 1.01 | locus YLR113W, strain HOG1, hits give low values 1.02 | locus YLR221C, strain rsa3, hits give low values 1.02 | locus YLR258W, strain gsy2, hits give low values 1.03 | locus YLR262C, strain YPT6 (second series), hits give low values 1.02 | locus YLR320W, strain mms22, hits give low values 1.08 | locus YLR342W, strain FKS1, hits give low values 1.03 | locus YLR357W, strain rsc2, hits give low values 1.09 | locus YLR370C, strain arc18, hits give low values 1.03 | locus YLR384C, strain iki3, hits give low values 1.01 | locus YML120C, strain ndi1, hits give low values 1.01 | locus YMR058W, strain fet3, hits give low values 1.03 | locus YMR125W, strain sto1, hits give low values 1.03 | locus YMR129W, hits give low values 1.01 | locus YMR205C, strain PFK2, hits give low values 1.08 | locus YMR231W, strain pep5, hits give low values 1.02 | locus YMR307W, strain GAS1, hits give low values 1 | locus YNL071W, strain lat1, hits give low values 1.06 | locus YNL153C, strain GIM3, hits give low values 1.02 | locus YNL175C, strain NOP13, hits give low values 0.994 | locus YNL183C, strain NPR1, hits give low values 0.934 | locus YNL197C, strain WHI3, hits give low values 0.996 | locus YNL209W, strain ssb2, hits give low values 1.02 | locus YNL224C, strain SQS1, hits give low values 1.02 | locus YNL248C, strain rpa49, hits give low values 1.02 | locus YNL322C, strain KRE1 (second series), hits give low values 1.02 | locus YNL322C, strain KRE1, hits give low values 0.974 | locus YNR049C, strain mso1, hits give low values 1.01 | locus YOR001W, strain rrp6, hits give low values 1.03 | locus YOR070C, strain gyp1, hits give low values 1.02 | locus YOR080W, strain dia2, hits give low values 1.04 | locus YOR083W, strain WHI5 (second series), hits give low values 1.01 | locus YOR083W, strain WHI5, hits give low values 1.02 | locus YOR106W, strain vam3, hits give low values 1.03 | locus YOR231W, strain MKK1, hits give low values 0.985 | locus YOR265W, strain rbl2, hits give low values 1.02 | locus YOR270C, strain vph1, hits give low values 1.08 | locus YOR290C, strain snf2, hits give low values 1.03 | locus YPL051W, strain arl3, hits give low values 1.02 | locus YPL055C, strain LGE1, hits give low values 1.02 | locus YPL078C, strain atp4, hits give low values 1.04 | locus YPL106C, strain sse1, hits give low values 1.1 | locus YPL240C, strain hsp82, hits give low values 1.01 | locus YPL241C, strain CIN2, hits give low values 0.981 | locus YPL256C, strain CLN2, hits give low values 0.938
